± gives the standard deviation of the averaged measurements.

Chain of MurC (C4ZRI6 whole entry, looked up): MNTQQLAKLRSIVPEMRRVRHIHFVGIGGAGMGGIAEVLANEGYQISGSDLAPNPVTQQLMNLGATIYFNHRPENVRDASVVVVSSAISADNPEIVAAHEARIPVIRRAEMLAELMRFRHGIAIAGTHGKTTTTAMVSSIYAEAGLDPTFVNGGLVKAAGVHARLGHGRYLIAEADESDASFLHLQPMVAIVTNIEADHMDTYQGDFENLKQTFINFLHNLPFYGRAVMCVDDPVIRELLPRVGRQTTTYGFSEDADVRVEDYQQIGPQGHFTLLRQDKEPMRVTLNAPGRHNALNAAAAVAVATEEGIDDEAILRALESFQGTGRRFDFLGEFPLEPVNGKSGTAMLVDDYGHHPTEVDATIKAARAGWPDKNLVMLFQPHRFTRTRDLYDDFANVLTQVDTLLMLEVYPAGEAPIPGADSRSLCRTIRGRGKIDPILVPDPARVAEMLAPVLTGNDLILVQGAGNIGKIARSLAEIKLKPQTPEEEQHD

The target in the test is MurC (UniProt C4ZRI6). Kind of test: relative enzymatic activity vs untreated control (fraction); higher = less inhibition. To be noted: 100 µM; incubation time: 2 h at 37 C. The method, then:
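In vitro enzymatic inhibition assays (ProFoldin kits) for 12 purified essential E. coli enzymes or complexes, each treated with 218 active antibacterial compounds at 100 µM for 2 h at 37°C. Read-outs were fluorescence or absorbance (phosphate detection, dye binding), converted to activity via standard curves and expressed relative to untreated DMSO controls.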
The compound `Cl.O=C1CC2(CCCC2)CC(=O)N1CCCCN1CCN(c2ncccn2)CC1` came in with a relative enzymatic activity of 1.073 ± 0.0016.
The compound `C=CC1=C(C(=O)O)N2C(=O)C(NC(=O)C(=NO)c3csc(N)n3)C2SC1` (stereo not given) came in with a relative enzymatic activity of 0.997 ± 0.02.
`CC(=O)On1cc(F)c(=O)[nH]c1=O` returned a relative enzymatic activity of 1.07 ± 0.079.
For `CN(C)c1ccc(O)c2c1C[C@@H]1C[C@@H]3[C@@H](N(C)C)C(=O)C(C(N)=O)=C(O)[C@]3(O)C(=O)[C@H]1C2=O`, the relative enzymatic activity worked out at 1.17 ± 0.024.
For `O=C(O)c1cn(C2CC2)c2cc(N3CCNCC3)c(F)cc2c1=O`, the relative enzymatic activity turned out to be 1.03 ± 0.014.
In the case of `CN(C)CCOC(c1ccccc1)c1ccccc1.Cn1c(=O)c2[nH]c(Cl)nc2n(C)c1=O`, the relative enzymatic activity amounted to 1.02 ± 0.026.
For the compound `CCn1cc(C(=O)O)c(=O)c2cc(F)c(N3CCNCC3)cc21`, the relative enzymatic activity amounted to 1 ± 0.082.
`CCCCCCCCCCCCC[N+](C)(C)Cc1ccccc1` returned a relative enzymatic activity of 0.106 ± 0.027.
The figure for `CN(C)c1ccc(O)c2c1CC1CC3C(N(C)C)C(O)=C(C(N)=O)C(=O)C3(O)C(O)=C1C2=O.Cl` (stereo not given) is 1.05 ± 0.025.
For `CC(C)(O/N=C(\C(=O)N[C@@H]1C(=O)N2C(C(=O)O)=C(C[n+]3ccccc3)CS[C@H]12)c1csc(N)n1)C(=O)O`, the relative enzymatic activity worked out at 1.02 ± 0.022.
For `CC(C)(C)CC(C)(C)c1ccc(OCCOCC[N+](C)(C)Cc2ccccc2)cc1.[Cl-]`, the relative enzymatic activity came to 0.398 ± 0.28.
`CCn1nc(C(=O)O)c(=O)c2cc3c(cc21)OCO3` yielded a relative enzymatic activity of 1.01 ± 0.11.
As for `C=C1c2cccc(O)c2C(=O)C2=C(O)C3(O)C(=O)C(C(N)=O)=C(O)C(N(C)C)C3C(O)C12.Cl` (stereo not given), the relative enzymatic activity was determined as 1.079 ± 0.0059.
Take `COC1(NC(=O)C2SC(=C(C(N)=O)C(=O)O)S2)C(=O)N2C(C(=O)O)=C(CSc3nnnn3C)CSC21` (stereo not given): the relative enzymatic activity is 0.978 ± 0.098.
Consider `CCn1cc(C(=O)O)c(=O)c2cc(F)c(N3CCNCC3)nc21`, for which the relative enzymatic activity was 0.948 ± 0.15.
As for `CC[C@@H]1OC(=O)[C@H](C)[C@@H](O[C@H]2C[C@@](C)(OC)[C@@H](O)[C@H](C)O2)[C@H](C)[C@@H](O[C@@H]2O[C@H](C)C[C@H](N(C)C)[C@H]2O)[C@](C)(O)C[C@@H](C)/C(=N\OCOCCOC)[C@H](C)[C@@H](O)[C@]1(C)O`, the figure is 0.962 ± 0.064.
In turn, `COC(=O)N/N=C/c1c[n+]([O-])c2ccccc2[n+]1[O-]` had a relative enzymatic activity of 1 ± 0.079.
Compound `Oc1ccc(Cl)c2cccnc12` gave a relative enzymatic activity of 1.16 ± 0.16.
The figure for `NC(C(=O)NC1C(=O)N2C(C(=O)O)=C(Cl)CSC12)c1ccccc1` (stereo not given) is 0.944 ± 0.023.
Compound `C[C@H]1c2cccc(O)c2C(=O)C2=C(O)[C@]3(O)C(=O)[C@@H](C(N)=O)C(=O)[C@@H](N(C)C)[C@@H]3[C@@H](O)[C@@H]21` had a relative enzymatic activity of 0.97 ± 0.064.
For the compound `C=C1c2cccc(O)c2C(=O)[C@@H]2C(=O)[C@]3(O)C(=O)[C@@H](C(N)=O)C(=O)[C@@H](N(C)C)[C@@H]3[C@@H](O)[C@H]12`, the relative enzymatic activity is 1.03 ± 0.034.
As to `O=c1[nH]c(=O)n([C@@H]2C[C@@H](O)[C@@H](CO)O2)cc1F`, the relative enzymatic activity is 1.02 ± 0.035.
As for `Cc1scc2c1N(C(=O)CN1CCN(C)CC1)c1ccccc1NC2=O.Cl`, the relative enzymatic activity turned out to be 0.945 ± 0.037.
As for `CC1CN(c2c(F)c(F)c3c(=O)c(C(=O)O)cn(C4CC4)c3c2F)CC(C)N1` (stereo not given), the figure is 0.891 ± 0.082; as for `C=CC1=C(C(=O)O)N2C(=O)[C@@H](NC(=O)/C(=N/O)c3csc(N)n3)[C@H]2SC1`, 0.917 ± 0.017.
In turn, `C=CC1=C(C(=O)O)N2C(=O)[C@@H](NC(=O)/C(=N\O)c3csc(N)n3)[C@H]2SC1` had a relative enzymatic activity of 1 ± 0.028.
In the case of `NC(=O)NN=Cc1ccc([N+](=O)[O-])o1`, the relative enzymatic activity was found to be 1.05 ± 0.014.
`CC[C@H]1OC(=O)C[C@@H](O)[C@H](C)[C@@H](O[C@@H]2O[C@H](C)C[C@H](N(C)C)[C@H]2O)[C@@H](CC=O)C[C@@H](C)C(=O)/C=C/[C@]2(C)O[C@H]2[C@@H]1C` yielded a relative enzymatic activity of 1.02 ± 0.099.
Regarding `O=C([O-])C1=C(CSc2nnnn2CS(=O)(=O)[O-])CSC2C(NC(=O)C(O)c3ccccc3)C(=O)N12.[Na+].[Na+]` (stereo not given), the relative enzymatic activity was 1.25 ± 0.052.
In turn, `CN(C)c1cc(CNCC(C)(C)C)c(O)c2c1C[C@H]1C[C@H]3[C@H](N(C)C)C(=O)[C@H](C(N)=O)C(=O)[C@@]3(O)C(=O)[C@@H]1C2=O` displayed a relative enzymatic activity of 1.13 ± 0.062.
Take `CO[C@@]12[C@@H]3N[C@@H]3CN1C1=C(C(=O)C(N)=C(C)C1=O)[C@@H]2COC(N)=O`: the relative enzymatic activity is 1.08 ± 0.11.
Regarding `CON=C(C(=O)NC1C(=O)N2C(C(=O)O)=C(CSC(=O)c3ccco3)CSC12)c1csc(N)n1.Cl` (stereo not given), the relative enzymatic activity was 0.89 ± 0.22.
`CC1(C)SC2C(N3C(=O)C(c4ccccc4)NC3(C)C)C(=O)N2C1C(=O)[O-].[K+]` (stereo not given): the relative enzymatic activity was determined as 0.925 ± 0.025.
Turning to `CCC1OC(=O)C(C)C(OC2CC(C)(OC)C(O)C(C)O2)C(C)C(OC2OC(C)CC(N(C)C)C2O)C(C)(O)CC(C)CN(C)C(C)C(O)C1(C)O` (stereo not given), the relative enzymatic activity amounted to 0.998 ± 0.082.
As for `C/C(=C\C(=O)OCCCCCCCCC(=O)O)C[C@@H]1OC[C@H](C[C@@H]2O[C@H]2[C@@H](C)[C@H](C)O)[C@@H](O)[C@H]1O`, the figure is 0.891 ± 0.065.
`CO/N=C(\C(=O)N[C@@H]1C(=O)N2C(C(=O)O)=C(C[n+]3ccn4ncccc43)CS[C@H]12)c1nsc(N)n1` yielded a relative enzymatic activity of 0.964 ± 0.082.
On to `Cl.O=C(O)c1cn(-c2ccc(F)cc2)c2cc(N3CCNCC3)c(F)cc2c1=O`, for which the relative enzymatic activity was determined as 0.836 ± 0.012.
Compound `CC(C)(ON=C(C(=O)NC1C(=O)N2C(C(=O)[O-])=C(C[n+]3ccccc3)CSC12)c1csc(N)n1)C(=O)O` (stereo not given) came in with a relative enzymatic activity of 0.704 ± 0.14.
As for `CC1CN(c2c(F)c(N)c3c(=O)c(C(=O)O)cn(C4CC4)c3c2F)CC(C)N1` (stereo not given), the figure is 0.989 ± 0.12.
In turn, `C[C@H]1[C@H](NC(=O)/C(=N\OC(C)(C)C(=O)O)c2csc(N)n2)C(=O)N1S(=O)(=O)O` displayed a relative enzymatic activity of 1.29 ± 0.45.

(Values after the supplement of paper PMC9446081.)
